Assay results published in PubChem BioAssay (EPA / NIEHS).
Inconclusive results are not listed. Activity calls are given as the source filed them. How the source made its calls: active means hit-call score of the fitted dose curve at least 0.9, where 1 is the maximum; inconclusive means response in the unintended direction; inactive means score below 0.9.

target: human Phosphoinositide 3-kinase alpha (PI3Ka), PIK3CA (gene 5290) (UniProt P42336); assay: NVS_ENZ_hPI3Ka: NovaScreen (NVS) Enzymatic Assay for human Phosphoinositide 3-kinase alpha (PI3Ka) (AID 2283196)
Procedure, shortened: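 Fluorescence/mobility-shift readout of substrate conversion by recombinant enzyme, 1 h post-dosing. Primary screen in duplicate at 25 uM; actives (e.g. ≥30% inhibition) retested in singleton concentration-response, top concentration 50 uM.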

Row | SMILES | AC50 | outcome
1 | OCc1c[nH]c2ccccc12 | 19.3 µM (active) | –
2 | Cc1nc(-c2ccccn2)ncc1C(=O)Nn1cc(C)c2cc(F)ccc21 | – | inactive
3 | Cc1ncc([C@@H](CCCCCCc2ccc3c(n2)NCCC3)CC(=O)O)cn1 | – | inactive
4 | CCCCCCCCCCCCCCCCOS(=O)(=O)O | 3.42 µM (active) | –
5 | O=c1[nH]cnc2c1ncn2[C@H]1CC[C@@H](CO)O1 | – | inactive
6 | CC[C@H](C)C(=O)O[C@H]1C[C@H](O)C=C2C=C[C@H](C)[C@H](CC[C@@H](O)C[C@@H](O)CC(=O)O)[C@H]21 | – | inactive
7 | CCCCCCCC/C=C\CCCCCCCC(=O)OC[C@@H](O)[C@H]1OC[C@H](O)[C@H]1O | – | inactive
8 | CCCC(CCC)C(=O)O | – | inactive

target: human Protein Phosphatase, Mg2+/Mn2+ Dependent 1A (PPM1A), PPM1A (gene 5494) (UniProt P35813); assay: NVS_ENZ_hPPM1A: NovaScreen (NVS) Enzymatic Assay for human Protein Phosphatase, Mg2+/Mn2+ Dependent 1A (PPM1A) (AID 2283198)
Procedure, shortened: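 Cell-free recombinant PPM1A phosphatase assay with fluorescent substrate, read 1 h after dosing by electrophoretic mobility shift. Chemicals screened in duplicate at 25 uM, then in concentration-response up to 50 uM; loss of activity versus DMSO.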

Row | SMILES | outcome
9 | CCCCCCCCN(C)C | inactive
10 | O=C(NO)C1(NS(=O)(=O)c2ccc(Oc3ccc(F)cc3)cc2)CCOCC1 | inactive
11 | COc1cc2c(c(OC)c1OC)-c1ccc(OC)c(=O)cc1[C@@H](NC(C)=O)CC2 | inactive
12 | C[C@@H](Oc1ccc(CNC(=O)c2cccnc2Oc2ccc3c(c2)OCO3)c(F)c1)C(=O)O | inactive

target: Serine/threonine-protein phosphatase PP1-alpha catalytic subunit (Homo sapiens) (UniProt P62136); assay: NVS_ENZ_hPPP1CA: NovaScreen (NVS) Enzymatic Assay for human Protein Phosphatase 1 Aatalytic subunit Alpha (PPP1CA) (AID 2283200)
Sequence (P62136 whole entry, looked up): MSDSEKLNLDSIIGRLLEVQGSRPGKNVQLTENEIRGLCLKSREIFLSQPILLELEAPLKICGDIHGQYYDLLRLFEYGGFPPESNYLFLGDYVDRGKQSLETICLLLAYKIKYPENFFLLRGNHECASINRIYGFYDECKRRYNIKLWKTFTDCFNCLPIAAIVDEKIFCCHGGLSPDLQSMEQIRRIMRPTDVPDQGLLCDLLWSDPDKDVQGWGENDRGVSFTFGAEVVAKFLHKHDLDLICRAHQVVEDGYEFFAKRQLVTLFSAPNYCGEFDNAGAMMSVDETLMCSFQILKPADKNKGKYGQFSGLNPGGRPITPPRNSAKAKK
Procedure, shortened: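 Recombinant enzyme activity read by fluorescence with electrophoretic mobility shift separating substrate from product, 1.33 h after dosing; loss of signal vs DMSO baseline. Primary screen in duplicate at 25 uM; actives retested in concentration-response up to 50 uM.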

Row | SMILES | outcome
13 | CCCCCCCCN(C)C | inactive
14 | C[C@]12C=CC(=O)C=C1CC[C@H]1[C@@H]3C[C@@H](O)[C@](O)(C(=O)CO)[C@@]3(C)C[C@H](O)[C@@]12F | inactive
15 | CC(C)CCCCCCOC(=O)C1CCCCC1C(=O)OCCCCCCC(C)C (centres undefined) | inactive
16 | c1ccc(C(O[C@@H]2CCCN(CCc3ccc4c(c3)OCO4)C2)c2ccccc2)cc1 | inactive

target: human Protein Tyrosine Phosphatase Non-receptor Type 1 (PTPN1), PTPN1 (gene 5770) (UniProt P18031); assay: NVS_ENZ_hPTPN1: NovaScreen (NVS) Enzymatic Assay for human Protein Tyrosine Phosphatase Non-receptor Type 1 (PTPN1) (AID 2283201)
Sequence (P18031 whole entry, looked up): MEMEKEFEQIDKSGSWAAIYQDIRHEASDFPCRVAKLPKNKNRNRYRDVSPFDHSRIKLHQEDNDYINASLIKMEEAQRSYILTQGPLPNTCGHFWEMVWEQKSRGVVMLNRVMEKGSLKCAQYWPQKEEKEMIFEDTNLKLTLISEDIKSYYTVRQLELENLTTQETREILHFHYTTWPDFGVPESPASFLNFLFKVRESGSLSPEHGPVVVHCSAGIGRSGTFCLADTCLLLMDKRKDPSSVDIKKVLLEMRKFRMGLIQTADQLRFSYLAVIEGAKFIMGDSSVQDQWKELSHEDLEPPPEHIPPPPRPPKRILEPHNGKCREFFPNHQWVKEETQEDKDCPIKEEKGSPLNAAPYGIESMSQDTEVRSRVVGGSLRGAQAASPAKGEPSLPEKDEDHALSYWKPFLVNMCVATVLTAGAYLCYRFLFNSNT
Procedure, shortened: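 Cell-free fluorogenic-substrate activity assay on recombinant enzyme, read 1.33 h after dosing by fluorescence and electrophoretic mobility shift; loss of signal vs DMSO baseline. Primary screen in duplicate at 25 uM, hits then run in concentration-response up to 50 uM.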

Row | SMILES | outcome
17 | Cc1nc(-c2ccccn2)ncc1C(=O)Nn1cc(C)c2cc(F)ccc21 | inactive
18 | O=c1[nH]cnc2c1ncn2[C@H]1CC[C@@H](CO)O1 | inactive
19 | O=C(NO)C1(NS(=O)(=O)c2ccc(Oc3ccc(F)cc3)cc2)CCOCC1 | inactive
20 | CCc1cccc(CC)c1N | inactive
21 | CCCC(CCC)C(=O)O | inactive

target: Tyrosine-protein phosphatase non-receptor type 11 (Homo sapiens) (UniProt Q06124); assay: NVS_ENZ_hPTPN11: NovaScreen (NVS) Enzymatic Assay for human Protein Tyrosine Phosphatase Non-receptor Type 11 (PTPN11) (AID 2283202)
Sequence (Q06124 whole entry, looked up): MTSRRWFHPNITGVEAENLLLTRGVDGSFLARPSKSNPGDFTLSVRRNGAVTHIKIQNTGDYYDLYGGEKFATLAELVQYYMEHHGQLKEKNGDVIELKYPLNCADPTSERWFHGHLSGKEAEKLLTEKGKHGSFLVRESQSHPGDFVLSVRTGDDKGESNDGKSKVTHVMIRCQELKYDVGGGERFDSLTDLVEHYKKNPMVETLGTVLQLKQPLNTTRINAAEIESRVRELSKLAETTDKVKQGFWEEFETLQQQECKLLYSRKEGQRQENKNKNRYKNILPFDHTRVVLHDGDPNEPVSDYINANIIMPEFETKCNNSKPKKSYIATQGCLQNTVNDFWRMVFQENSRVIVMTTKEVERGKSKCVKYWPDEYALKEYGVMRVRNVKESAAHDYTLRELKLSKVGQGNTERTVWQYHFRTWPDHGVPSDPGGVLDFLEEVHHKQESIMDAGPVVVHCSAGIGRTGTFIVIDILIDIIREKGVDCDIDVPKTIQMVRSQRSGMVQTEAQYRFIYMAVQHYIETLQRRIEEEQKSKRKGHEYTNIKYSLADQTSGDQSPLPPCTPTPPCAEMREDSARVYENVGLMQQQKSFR
Procedure: (§1) NVS_ENZ_hPTPN11 is a biochemical, single-readout assay that uses extracted gene-proteins in a cell-free assay. Measurements were taken 0.5 hour after chemical dosing in a 384-well plate.NVS_ENZ_hPTPN11 is one of one assay component(s) measured or calculated from the NVS_ENZ_hPTPN11 assay. It is designed to make measurements of enzyme activity, a form of enzyme reporter, as detected with fluorescence intensity signals by Fluorescence and electrophoretic mobility shift technology.Data from the assay component NVS_ENZ_hPTPN11 was analyzed into 1 assay endpoint. This assay endpoint, NVS_ENZ_hPTPN11, was analyzed in the positive analysis fitting direction relative to DMSO as the negative control and baseline of activity. Using a type of enzyme reporter, loss-of-signal activity can be used to understand changes in the enzymatic activity as they relate to the gene PTPN11. Furthermore, this assay endpoint can be referred to as a primary readout, because this assay has produced multiple assay endpoints where this one serves a enzymatic activity function. To generalize the intended target to other relatable targets, this assay endpoint is annotated to the phosphatase intended target family, where the subfamily is non-receptor tyrosine phosphatase.
(§2) Binding assays used specific radioligands (tritiated, iodinated) with non-radioactive competitive displacement ligands in agonist or antagonist protocols (as indicated) and various reference compounds and inhibitors to titrate specific binding to receptors and transporters. Most enzyme assays (CYPs, kinases, phosphatases, proteases, HDACs) used recombinant protein and specific substrates (fluorescence mostly, some colorimetric and radioactive) and inhibitors, followed by a biochemical separation of substrate and product. All assays for the biochemical HTS were initially run in duplicate at a single concentration (10 uM for CYP450 assays and 25 uM for all others). Assay-chemical combinations meeting a pre-defined threshold (e.g., 30% inhibition and other criteria defined below) were then run in singleton concentration-response format with maximum concentration of 20 uM for CYPs and 50 uM for all others. Each assay was run with positive and negative controls, and concurrent controls on every plate. The follow-up (secondary) screen tested active chemical-pairs in concentration series, as well as a few additional assays not tested in the primary screen, some selected negative inactives, and several cases re-run in the concentration series for confirmatory purposes.

Row | SMILES | outcome
22 | O=C1CN(N=Cc2ccc([N+](=O)[O-])o2)C(=O)N1 | inactive
23 | Cc1nc(-c2ccccn2)ncc1C(=O)Nn1cc(C)c2cc(F)ccc21 | inactive
24 | Cc1ncc([C@@H](CCCCCCc2ccc3c(n2)NCCC3)CC(=O)O)cn1 | inactive
25 | O=c1[nH]cnc2c1ncn2[C@H]1CC[C@@H](CO)O1 | inactive
26 | CCCCCCCC/C=C\CCCCCCCC(=O)OC[C@@H](O)[C@H]1OC[C@H](O)[C@H]1O | inactive
27 | CCCC(CCC)C(=O)O | inactive
28 | OCCOCCOCCO | inactive

target: Tyrosine-protein phosphatase non-receptor type 12 (Homo sapiens) (UniProt Q05209); assay: NVS_ENZ_hPTPN12: NovaScreen (NVS) Enzymatic Assay for human Protein Tyrosine Phosphatase Non-receptor Type 12 (PTPN12) (AID 2283204)
Procedure, shortened: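 Single-concentration duplicates (25 uM) preceded singleton concentration-response up to 50 uM for chemicals passing threshold. Cell-free recombinant PTPN12 activity was read 1.33 h after dosing via fluorescence after mobility-shift separation; loss of signal versus DMSO.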

Row | SMILES | outcome
29 | CCCCCCCCCC | inactive
30 | Cc1nc(-c2ccccn2)ncc1C(=O)Nn1cc(C)c2cc(F)ccc21 | inactive
31 | Cc1ncc([C@@H](CCCCCCc2ccc3c(n2)NCCC3)CC(=O)O)cn1 | inactive
32 | O=c1[nH]cnc2c1ncn2[C@H]1CC[C@@H](CO)O1 | inactive
33 | CC[C@H](C)C(=O)O[C@H]1C[C@H](O)C=C2C=C[C@H](C)[C@H](CC[C@@H](O)C[C@@H](O)CC(=O)O)[C@H]21 | inactive
34 | CCCCCCCC/C=C\CCCCCCCC(=O)OC[C@@H](O)[C@H]1OC[C@H](O)[C@H]1O | inactive
35 | OCCOCCOCCO | inactive

target: Tyrosine-protein phosphatase non-receptor type 13 (Homo sapiens) (UniProt Q12923); assay: NVS_ENZ_hPTPN13: NovaScreen (NVS) Enzymatic Assay for human Protein Tyrosine Phosphatase Non-receptor Type 13 (PTPN13) (AID 2283205)
Sequence (Q12923 whole entry, looked up): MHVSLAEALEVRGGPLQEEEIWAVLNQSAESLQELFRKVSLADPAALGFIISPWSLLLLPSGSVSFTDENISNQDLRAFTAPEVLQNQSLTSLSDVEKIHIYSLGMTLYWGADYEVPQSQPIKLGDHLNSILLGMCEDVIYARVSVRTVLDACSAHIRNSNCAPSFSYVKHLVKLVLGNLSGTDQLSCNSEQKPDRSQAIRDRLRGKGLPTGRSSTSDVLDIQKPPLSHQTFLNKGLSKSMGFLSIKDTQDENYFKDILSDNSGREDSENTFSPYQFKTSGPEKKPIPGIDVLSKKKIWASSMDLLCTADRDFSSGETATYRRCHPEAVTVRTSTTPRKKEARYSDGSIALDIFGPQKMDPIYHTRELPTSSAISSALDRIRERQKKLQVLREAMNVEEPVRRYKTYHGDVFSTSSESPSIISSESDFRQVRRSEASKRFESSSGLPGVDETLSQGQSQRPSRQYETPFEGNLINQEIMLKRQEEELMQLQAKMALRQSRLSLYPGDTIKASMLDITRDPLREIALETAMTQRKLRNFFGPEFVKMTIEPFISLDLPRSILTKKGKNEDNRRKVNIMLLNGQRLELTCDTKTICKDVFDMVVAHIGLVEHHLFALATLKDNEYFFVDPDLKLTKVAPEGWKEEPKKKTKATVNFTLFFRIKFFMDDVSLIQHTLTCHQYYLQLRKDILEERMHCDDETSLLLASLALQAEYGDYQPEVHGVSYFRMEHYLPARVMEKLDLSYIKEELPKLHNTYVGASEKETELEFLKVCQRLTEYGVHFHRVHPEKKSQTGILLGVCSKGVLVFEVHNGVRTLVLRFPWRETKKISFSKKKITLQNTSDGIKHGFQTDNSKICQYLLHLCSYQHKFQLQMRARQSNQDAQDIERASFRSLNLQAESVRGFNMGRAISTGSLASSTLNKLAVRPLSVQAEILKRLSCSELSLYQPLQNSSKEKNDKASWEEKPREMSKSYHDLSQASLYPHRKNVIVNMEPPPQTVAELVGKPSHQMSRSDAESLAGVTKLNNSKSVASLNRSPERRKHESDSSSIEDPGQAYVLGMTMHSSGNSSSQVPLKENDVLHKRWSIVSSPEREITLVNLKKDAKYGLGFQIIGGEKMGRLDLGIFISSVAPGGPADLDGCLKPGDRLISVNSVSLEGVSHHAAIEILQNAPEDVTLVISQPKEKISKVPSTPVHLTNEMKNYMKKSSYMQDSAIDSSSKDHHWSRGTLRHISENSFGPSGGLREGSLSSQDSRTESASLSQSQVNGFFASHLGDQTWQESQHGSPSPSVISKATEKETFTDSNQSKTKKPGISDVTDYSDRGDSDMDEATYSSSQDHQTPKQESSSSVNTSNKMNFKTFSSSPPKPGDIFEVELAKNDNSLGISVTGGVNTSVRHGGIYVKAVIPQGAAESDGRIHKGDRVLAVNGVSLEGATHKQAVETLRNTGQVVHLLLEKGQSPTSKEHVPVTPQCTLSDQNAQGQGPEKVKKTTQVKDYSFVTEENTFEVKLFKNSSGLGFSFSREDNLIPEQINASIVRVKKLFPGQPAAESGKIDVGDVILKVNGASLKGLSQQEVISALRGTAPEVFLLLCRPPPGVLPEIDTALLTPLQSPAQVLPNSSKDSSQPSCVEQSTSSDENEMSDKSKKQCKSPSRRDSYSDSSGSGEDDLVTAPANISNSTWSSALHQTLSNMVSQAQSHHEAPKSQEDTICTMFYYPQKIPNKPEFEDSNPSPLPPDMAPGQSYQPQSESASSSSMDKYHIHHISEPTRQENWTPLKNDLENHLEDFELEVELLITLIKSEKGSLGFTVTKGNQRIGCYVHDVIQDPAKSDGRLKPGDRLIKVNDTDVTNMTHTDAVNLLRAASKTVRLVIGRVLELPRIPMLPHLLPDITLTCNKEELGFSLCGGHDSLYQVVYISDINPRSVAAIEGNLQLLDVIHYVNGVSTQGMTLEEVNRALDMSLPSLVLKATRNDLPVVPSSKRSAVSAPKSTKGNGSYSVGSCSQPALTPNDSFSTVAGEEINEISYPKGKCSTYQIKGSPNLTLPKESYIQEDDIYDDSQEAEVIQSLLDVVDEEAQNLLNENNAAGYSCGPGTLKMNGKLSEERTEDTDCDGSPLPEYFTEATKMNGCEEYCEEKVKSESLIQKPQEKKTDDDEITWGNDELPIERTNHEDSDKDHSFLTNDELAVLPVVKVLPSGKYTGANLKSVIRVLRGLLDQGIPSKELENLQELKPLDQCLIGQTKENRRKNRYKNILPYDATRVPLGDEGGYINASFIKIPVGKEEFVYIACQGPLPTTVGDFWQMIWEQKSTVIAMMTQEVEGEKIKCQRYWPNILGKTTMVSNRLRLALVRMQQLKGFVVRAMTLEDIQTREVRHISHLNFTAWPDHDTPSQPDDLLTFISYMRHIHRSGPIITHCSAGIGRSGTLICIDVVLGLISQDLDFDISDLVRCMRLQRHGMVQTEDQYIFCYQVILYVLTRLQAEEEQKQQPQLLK
Procedure, shortened: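 Cell-free assay of recombinant human PTPN13 with a fluorescent substrate, product separated by electrophoretic mobility shift and read 0.5 h after dosing. Primary screen at 25 uM in duplicate, then concentration-response up to 50 uM. Loss of signal fitted against DMSO.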

Row | SMILES | AC50 | outcome
36 | O=C(O)c1ccc2c(c1)nc(C(=O)NC1CCN(C3CC3)CC1)n2Cc1cc(-c2ccc(Cl)s2)on1 | 0.257 µM (active) | –
37 | Cc1nc(-c2ccccn2)ncc1C(=O)Nn1cc(C)c2cc(F)ccc21 | 33.8 µM (active) | –
38 | O=c1[nH]cnc2c1ncn2[C@H]1CC[C@@H](CO)O1 | – | inactive
39 | OC(CCl)CCl | – | inactive
40 | c1ccc2cc3ccccc3cc2c1 | – | inactive
41 | CCCC(CCC)C(=O)O | – | inactive

target: Tyrosine-protein phosphatase non-receptor type 14 (Homo sapiens) (UniProt Q15678); assay: NVS_ENZ_hPTPN14: NovaScreen (NVS) Enzymatic Assay for human Protein Tyrosine Phosphatase Non-receptor Type 14 (PTPN14) (AID 2283206)
Sequence (Q15678 whole entry, looked up): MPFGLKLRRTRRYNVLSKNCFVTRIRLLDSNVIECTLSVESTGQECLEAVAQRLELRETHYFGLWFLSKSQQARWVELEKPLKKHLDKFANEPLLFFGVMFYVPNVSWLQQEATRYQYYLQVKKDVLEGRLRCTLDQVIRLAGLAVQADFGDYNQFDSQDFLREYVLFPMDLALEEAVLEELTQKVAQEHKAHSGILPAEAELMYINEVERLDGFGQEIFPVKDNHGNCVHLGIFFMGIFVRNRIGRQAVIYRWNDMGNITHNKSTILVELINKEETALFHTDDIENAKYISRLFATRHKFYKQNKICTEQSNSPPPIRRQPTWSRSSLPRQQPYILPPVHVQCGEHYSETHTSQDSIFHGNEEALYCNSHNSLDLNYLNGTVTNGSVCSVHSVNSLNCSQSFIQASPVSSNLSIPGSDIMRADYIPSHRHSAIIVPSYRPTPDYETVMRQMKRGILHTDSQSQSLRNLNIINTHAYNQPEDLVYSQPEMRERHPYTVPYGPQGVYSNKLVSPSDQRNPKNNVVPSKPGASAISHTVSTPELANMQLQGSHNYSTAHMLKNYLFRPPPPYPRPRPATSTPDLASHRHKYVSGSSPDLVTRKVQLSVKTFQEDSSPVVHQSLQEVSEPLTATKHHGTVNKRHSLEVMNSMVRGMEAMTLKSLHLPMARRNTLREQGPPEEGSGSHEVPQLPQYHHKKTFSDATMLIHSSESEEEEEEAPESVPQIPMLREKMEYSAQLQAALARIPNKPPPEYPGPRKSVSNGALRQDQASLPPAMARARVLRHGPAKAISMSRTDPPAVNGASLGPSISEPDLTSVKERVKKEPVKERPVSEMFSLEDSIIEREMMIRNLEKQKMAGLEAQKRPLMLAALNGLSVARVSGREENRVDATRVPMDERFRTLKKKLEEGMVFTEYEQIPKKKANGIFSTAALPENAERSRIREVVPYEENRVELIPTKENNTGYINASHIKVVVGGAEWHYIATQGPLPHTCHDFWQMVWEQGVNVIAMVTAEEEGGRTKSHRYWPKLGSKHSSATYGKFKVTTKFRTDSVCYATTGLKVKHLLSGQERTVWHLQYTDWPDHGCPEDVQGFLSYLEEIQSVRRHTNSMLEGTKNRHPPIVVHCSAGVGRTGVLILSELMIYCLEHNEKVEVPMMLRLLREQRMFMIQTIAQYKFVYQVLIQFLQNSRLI
Procedure: as §1, with “NVS_ENZ_hPTPN14” for “NVS_ENZ_hPTPN11”, “plate.NVS_ENZ_hPTPN14” for “plate.NVS_ENZ_hPTPN11”, “NVS_ENZ_hPTPN14,” for “NVS_ENZ_hPTPN11,”, “PTPN14.” for “PTPN11.”
as §2

Row | SMILES | outcome
42 | Cc1nc(-c2ccccn2)ncc1C(=O)Nn1cc(C)c2cc(F)ccc21 | inactive
43 | Cc1ncc([C@@H](CCCCCCc2ccc3c(n2)NCCC3)CC(=O)O)cn1 | inactive
44 | O=c1[nH]cnc2c1ncn2[C@H]1CC[C@@H](CO)O1 | inactive
45 | CCCC(CCC)C(=O)O | inactive

target: human Protein Tyrosine Phosphatase Non-receptor Type 4 (PTPN4), PTPN4 (gene 5775) (UniProt P29074); assay: NVS_ENZ_hPTPN4: NovaScreen (NVS) Enzymatic Assay for human Protein Tyrosine Phosphatase Non-receptor Type 4 (PTPN4) (AID 2283208)
Procedure, shortened: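 Cell-free assay of PTPN4 expressed in Sf9 cells, using a fluorescent substrate with product separated by mobility shift; read 1.33 h after dosing. Single-point screen at 25 uM, then concentration-response up to 50 uM. Loss of signal relative to DMSO.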

Row | SMILES | outcome
46 | O=c1[nH]cnc2c1ncn2[C@H]1CC[C@@H](CO)O1 | inactive
47 | O=C(NO)C1(NS(=O)(=O)c2ccc(Oc3ccc(F)cc3)cc2)CCOCC1 | inactive
48 | CCCCCCCC/C=C\CCCCCCCC(=O)OC[C@@H](O)[C@H]1OC[C@H](O)[C@H]1O | inactive

target: human Protein Tyrosine Phosphatase Non-receptor Type 9 (PTPN9), PTPN9 (gene 5780) (UniProt P43378); assay: NVS_ENZ_hPTPN9: NovaScreen (NVS) Enzymatic Assay for human Protein Tyrosine Phosphatase Non-receptor Type 9 (PTPN9) (AID 2283209)
Procedure, shortened: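 Sf9-expressed enzyme in a cell-free assay, fluorescence read 1.33 h after dosing with mobility-shift separation of substrate and product. Tested at 25 uM in duplicate, then up to 50 uM; signal loss versus DMSO.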

Row | SMILES | outcome
49 | O=C(O)c1ccc2c(c1)nc(C(=O)NC1CCN(C3CC3)CC1)n2Cc1cc(-c2ccc(Cl)s2)on1 | inactive
50 | Cc1nc(-c2ccccn2)ncc1C(=O)Nn1cc(C)c2cc(F)ccc21 | inactive
51 | CCCCC(CC)C(=O)OCCOCCOCCOC(=O)C(CC)CCCC (centres undefined) | inactive
52 | Cc1ncc([C@@H](CCCCCCc2ccc3c(n2)NCCC3)CC(=O)O)cn1 | inactive
53 | OC[C@H]1O[C@@H]2O[C@H]3[C@H](O)[C@@H](O)[C@@H](O[C@H]4[C@H](O)[C@@H](O)[C@@H](O[C@H]5[C@H](O)[C@@H](O)[C@@H](O[C@H]6[C@H](O)[C@@H](O)[C@@H](O[C@H]7[C@H](O)[C@@H](O)[C@@H](O[C@H]1[C@H](O)[C@H]2O)O[C@@H]7CO)O[C@@H]6CO)O[C@@H]5CO)O[C@@H]4CO)O[C@@H]3CO | inactive
54 | CCCC(CCC)C(=O)O | inactive
